Bioassay records: PubChem, National Center for Advancing Translational Sciences (NCATS)
KB-3-1 tox: qHTS assay for MDR1-selective chemotherapeutics: Primary screen using the parental adenocarcinoma cell KB-3-1; 400,000 tested, 1.4% active; KB-3-1 viability, CellTiter-Glo ATP luminescence, 72 h; AID 1347075, 2019; Potency, µM (doses to about 46.1 µM), actives largely listed as cytotoxic; note: % is set by controls: 0 for no effect and ±100 for the full control effect; nearly all actives have a fitted effect of over 60% in size
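Cytotoxicity measured as CellTiter-Glo luminescence after 72 h at 37 C. Compound titrations were pinned onto drug-naive KB-3-1 parental adenocarcinoma cells grown in DMEM with 10% FBS, and normalized data fitted to concentration-response curves.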
ELG1 DNA repair: qHTS screen for small molecules that inhibit ELG1-dependent DNA repair in human embryonic kidney (HEK293T) cells expressing luciferase-tagged ELG1; HEK293T ELG1-luciferase reporter, luminescence, 16 h; DNA damage induced by 5-fluorouridine; Potency, µM (doses to about 46.1 µM), inactives show at the highest dose activity change, negative = inhibition, hits mostly inhibitors; 330,000 tested, 2.3% active; AID 504467, 2011; note: % is set by controls: 0 for no effect and ±100 for the full control effect; nearly all actives have a fitted effect of over 55% in size
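Overnight (16 hr) co-exposure of 2,000 cells/well to 5-fluorouridine and compound at 37 °C preceded detection. Luciferase was quantified via ONE-Glo luminescence; loss of signal denotes inhibition.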
MCF10A rereplic: A quantitative high throughput screen for small molecules that induce DNA re-replication in MCF 10a normal breast cells; Potency, µM (doses to about 46.1 µM), for the others: at the top dose activity, positive = re-replication, most hits filed as activators; 350,000 tested, 2.9% active; MCF 10A DNA re-replication, Hoechst nuclear intensity, 48 h; note: % of control where 0% means no effect; nearly all actives have a fitted effect of over 50% in size
SW480 rerep: A quantitative high throughput screen for small molecules that induce DNA re-replication in SW480 colon adenocarcinoma cells; SW480 DNA re-replication, Hoechst DNA content imaging, 48 h; Potency, µM (top dose mostly 46.1 µM), for the others: top-dose re-replication activation, actives largely listed as activators; 340,000 tested, 1.8% active; AID 624297, 2012; note: % of control where 0% means no effect; nearly all actives have a fitted effect of over 55% in size
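First, 250 cells per well were seeded. Next, compound or vehicle (23 nL) was pinned in, plates sat 48 hr at 37 C. Finally Hoechst was added for 40 min before fluorescence scanning.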
KB-V1 cytotox: qHTS assay for MDR1-selective chemotherapeutics: Primary screen using the drug-selected MDR subline cells KB-V1. KB-V1 MDR cells viability, CellTiter-Glo, 72 h. 400,000 tested, 3.4% active. Potency, µM (highest dose often 46.1 µM), actives largely listed as cytotoxic. AID 1347076, 2019; note: % is set by controls: 0 for no effect and ±100 for the full control effect; nearly all actives have a fitted effect of over 60% in size
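qHTS viability screen in drug-selected KB-V1 MDR cells: 72 h compound treatment at 37 degrees C, ATP luminescence end point.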
Active calls of the source: *; i = inactive; ? = inconclusive; . = no result given; [ ] = another dose, or the depositor's remark. Shown are actives, neighbours in structure and some others; about 8.1% of the full set was active somewhere. Calls come from the whole dose curve; as a rule, active = well fitted curve in the direction sought with a large enough effect; inconclusive = small, poorly fitted or top-dose-only effect, or another doubt; inactive = no such curve, though single readings can be large; an effect the other way counts as inactive or inconclusive. Potency is the fitted concentration of half-maximal effect.

SMILES	KB-3-1 tox	ELG1 DNA repair	MCF10A rereplic	SW480 rerep	KB-V1 cytotox
COc1cc2c(cc1OC)C(C)N(C(=O)c1cc(C)on1)CC2 (stereo not given)	?	9%	1.3µM*	0.73µM*	4.6µM*
COc1ccccc1NC(=O)NNC(=O)c1cc2ccccc2cc1O	i	1%	1%	27%	i
NNc1nc2ccc(Cl)cc2s1	?	?	21µM*	?	?
N#CC1=C(N)Oc2cc(O)c(C=Nc3ccccc3)cc2C1c1ccccc1 (stereo not given)	i	?	4.1µM*	26%	i
O=C(c1ccc(Cn2c(=S)[nH]c3cc4c(cc3c2=O)OCO4)cc1)N1CCN(c2ncccn2)CC1	.	7.3µM*	.	.	.
COc1cccc(C(=O)N/N=C/c2ccc(OC)c(COc3ccccc3C(N)=O)c2)c1	i	27%	?	16µM*	i
CN1CCN(C2Cc3cc(F)ccc3Sc3ccc(Cl)cc32)CC1 (stereo not given)	i	.	21µM*	?	i
O=C1N[C@@H](Cc2ccccc2)COC(=O)[C@@H](Cc2ccc(F)cc2)C/C=C\C[C@@H]1CC(=O)N(CCO)Cc1ccccc1	?	?	23µM*	?	?
Cc1occc1-c1nnc(SCC(=O)Nc2nc(-c3ccccc3)cs2)o1	i	?	18µM*	?	i
CN1C(=O)Cc2cc(S(=O)(=O)CCC(=O)Nc3ccc(Cl)cc3)ccc21	i	.	.	.	i
O=C(Nc1cccc(Cl)c1)Nc1sccc1-c1nc2ccccc2s1	i	1%	16µM*	18µM*	?
Cc1cnc2c(c1SCC(=O)NCc1ccc(F)cc1)c(=O)n(C)c(=O)n2C	i	.	.	.	i
COc1ccc(CCNC(=O)CSc2cn(CCNC(=O)c3ccc(OC)c(OC)c3)c3ccccc23)cc1OC	i	.	.	.	i
CCOC(=O)[C@]12CCC=C1N(Cc1ccco1)C(=O)[C@H](CC(=O)NCCCOC)C2	i	.	.	.	i
CC(=O)Nc1ccc2c(c1)Cc1c-2cc(Cl)c(NC(C)=O)c1Cl	i	.	8%	-8%	i
O=C(NCCc1ccccc1)C1CCN(S(=O)(=O)N2CCOCC2)CC1	i	?	1%	-21%	i
O=C(CCC1CCCCC1)NNC(=O)c1cnccn1	i	-10%	?	2.9µM*	?
Cc1cccc(/C=C(\c2nc3ccccc3[nH]2)S(=O)(=O)c2ccccc2)c1	4.1µM*	12µM*	5.8µM*	?	18µM*
COc1cccc(C(=O)Cn2c(NCCO)nc3ccccc32)c1	i	14%	-5%	-2%[9.22 µM]	i
CCCCCCCCCCCCCCCCCCOC[C@H](COP(=O)([O-])OCC[N+](C)(C)C)OC	.	.	?	21µM*	.
Cc1cc(CNC(=O)c2ccc3c(c2)OCO3)c2ccccc2n1	?	?	21%	?	?
Cc1ccc(C)c(N2CCN(S(=O)(=O)c3c(C)noc3/C=C/N(C)C)CC2)c1	?	-7%	21µM*	4%	?
Cc1nc(N)sc1C(=O)N/N=C/c1ccc([N+](=O)[O-])cc1	i	-7%	17%	-92%	i
COc1cccc(CN2CCN(Cc3cc(OC)c(OC)c(OC)c3)CC2)c1OC	i	-11%	7%	0%	?
Cc1cccc(-c2c3c(=O)n(C)c(=O)n(C)c3cn2C(C)(C)C)c1	i	1%	-4%	0%	i
SMILES	KB-3-1 tox	ELG1 DNA repair	MCF10A rereplic	SW480 rerep	KB-V1 cytotox
COc1cccc(CNC(=O)CCCn2nc(C)n3c(cc4sccc43)c2=O)c1	i	-4%	7%	-4%	?
COc1ccc(-n2c(=S)[nH]c3cc(C(=O)N4CCN(c5ccccc5)CC4)ccc3c2=O)cc1	i	-8%	-24%	-20%	i
Cc1ccc(S(=O)(=O)Nc2cc(=O)[nH]c(SCC(=O)Nc3cccc(C(F)(F)F)c3)n2)cc1	i	3%	15%	-2%	i
Oc1ccc(C[C@H]2CNC(=S)N2CC2CCCN2C[C@H](Cc2ccc(O)cc2)N2C[C@H](Cc3ccc(O)cc3)N(CC3CCCCCC3)C2=S)cc1 (stereo not given in full)	21µM*	.	10µM*	?	?
COc1ccc(OCC(=O)Nc2ccc(NC(=O)c3cccs3)c(OC)c2)cc1	i	?	-1%	-2%	i
O=S(=O)(c1ccc(Cl)nc1)N(Cc1ccccc1)Cc1ccccc1	i	-7%	?	-44%	18µM*
COc1cccc(CNC(=O)c2c(O)nc3ccccn3c2=O)c1	i	.	.	.	23µM*
Cc1ccccc1CSCC(=O)Nc1ccccc1-c1ccccc1	i	-1%	17%	?	23µM*
CCCN1CCc2c(sc(NC(=O)c3ccc(S(=O)(=O)N(C)c4ccccc4)cc3)c2C(N)=O)C1	i	?	6.5µM*	?	i
COc1ccc(-c2cc(C3CCN(C(=O)OC(C)(C)C)CC3)[nH]n2)cc1	?	-20%	15%	-15%	13µM*
CCN1CCc2c(sc(NC(=O)c3ccc(S(=O)(=O)N(C)C4CCCCC4)cc3)c2C(N)=O)C1	i	.	.	.	i
CC1(C)Cc2nc3sc4c(=O)n(CC(=O)NCc5ccco5)cnc4c3cc2CO1	?	?	9.2µM*	16µM*	i
O=C1Nc2ccccc2N(C(=O)c2ccc3ccccc3c2)C1c1nc2ccccc2[nH]1 (stereo not given)	?	.	.	.	16µM*
Cc1sc2nc(C(C)C)nc(SCC(=O)N3CCN(C(=O)c4ccco4)CC3)c2c1C	i	18µM*	-14%	16%	i
CCN(CC)C(=O)c1ccc(S(=O)(=O)N2CCC(c3nc4ccccc4s3)CC2)cc1	21µM*	?	?	0%	7.3µM*
CCOC(=O)c1c(-c2ccccc2)csc1NC(=O)c1cc(-c2cccc(OC)c2)on1	i	.	.	.	i
COCCNC(=O)c1ccc(N2CC3CC(C2)c2cccc(=O)n2C3)c(NC(=O)c2ccc(C(C)(C)C)cc2)c1 (stereo not given)	i	.	.	.	i
Cc1ccc(C(=O)Nc2ncc3c(Cl)cccc3n2)cc1	?	?	22%	?	18µM*
CCn1cc(C(=O)NCc2ccccc2)c(=O)c2cc(F)c(N3CCN(C(=O)c4ccco4)CC3)cc21	?	16µM*	?	-6%	?
Cc1ccc(C2(c3ccc(C)cc3)CC2C(=O)Nc2ccc([N+](=O)[O-])cc2O)cc1 (stereo not given)	?	3%	?	19%	15µM*
Nc1ccc(N2CCCCC2)cc1N1CCCCC1	i	1%	21µM*	?	i
CC(C)(C)NS(=O)(=O)c1ccc(NC(=O)c2cc(-c3ccccc3)nc3ccccc23)cc1	i	23µM*	7%	-5%	i
O=C(O)Cn1ccc2cc(S(=O)(=O)N3CCCCC3)ccc21	i	.	.	.	i
